Test results: PubChem BioAssay AID893 (National Center for Advancing Translational Sciences (NCATS), 2007)
About 5,700 (7.6%) of roughly 75,000 compounds were called active. Another 7% or so got no clear call; they are omitted. The call rests on the fitted dose curve; in most records, active means well fitted inhibition curve with a large enough effect; inconclusive means small, poorly fitted or top-dose-only effect; inactive means no such curve, though single readings can be large or run the other way. This excerpt belongs to a sample that is enriched for actives.

Molecular target: 3-hydroxyacyl-CoA dehydrogenase type-2 (Homo sapiens) (UniProt Q99714)
Assay: qHTS Assay for Inhibitors of HSD17B4, hydroxysteroid (17-beta) dehydrogenase 4;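 further: the protocol describes HADH2 (HSD17B10) and not the HSD17B4 of the title; nearly all actives have a fitted effect of over 70% in size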
Details: recombinant HSD17B10, NADH fluorescence kinetic; series mostly up to 57.1 µM; activity change, negative = inhibition: at the top concentration
In short: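 Enzyme plus compound, 15 min room temperature; substrate mix added (NAD+ 1 mM, beta-hydroxybutyryl-CoA 90 uM final); plates read kinetically for NADH fluorescence. HADH2 was His-tagged, E. coli-derived, 20 nM.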
On the % scale 0 is the no-effect control and ±100 the full control effect; potency means the concentration at half of the fitted maximal effect.

Activity change, negative = inhibition, inactive:
CC(C)CC1(C(=O)NCc2ccccn2)C=CCN1C(=O)c1ccccc1 (centres undefined) 4.19%, N=c1c2c3c(sc2ncn1CCCN1CCOCC1)CCCCC3 5.59%, O=C(CCSCCc1ccccn1)Nc1nccs1 -2.41%, CC(C)=CC1C(C(=O)O)C1(C)C (centres undefined) 5.91%, Cc1nn2c3ccccc3nc2n(C)c1=O -6.27%, CCC[C@@H]1C[C@@]1(CCC)C(NS(=O)(=O)c1cccc2cccnc12)c1ccc(Cl)cc1 (some centres undefined) 1.13%, CCOc1cccc(C(=O)Nc2cccnc2)c1 8.63%, N#Cc1c2c(c(N3CCN(CCO)CC3)n3c1nc1ccccc13)CCCC2 -18.5%, COC(=O)c1ccccc1NC(=O)c1ccccc1NS(C)(=O)=O 1.63%, O=C(OCC(=O)c1cccs1)C1=COCCO1 8.65%, Cc1ccc(N2C(=O)c3oc4ccccc4c(=O)c3C2c2cccnc2)nc1 (centres undefined) 5.96%, COC(=O)[C@H](C(C)C)n1c(C)c(C(C)=O)c(C(C)=O)c1C 0.196%, O=C(COC(=O)c1ccccc1C(=O)c1ccccc1)c1ccco1 7.35%, C/C=C1\C(=O)C[C@@H]2[C@@H]3CCC4=CC(=O)CC[C@@]4(C)[C@H]3CC[C@@]12C -3.31%, CC(C)CO/N=C1/C[C@@H](O)[C@@H](O)[C@@H]2[C@@H]3C(=O)N(C[C@@H]4CCCO4)C(=O)[C@H]3CC[C@@H]12 9.42% [at 11.4 µM], O=C(CN1CCN(C(=O)c2ccco2)CC1)Nc1ccc(Cl)c(C(F)(F)F)c1 7.45%, CN(C)/C=C1/Nc2ccccc2C1=O -21.3%, O=C(c1cn(-c2ccccc2)nc1-c1cccnc1)N1CCCCC1 -4.88%, CCOC(=O)c1ccc(N2C(=O)CC(N3CC(C)OC(C)C3)C2=O)cc1 (centres undefined) -27.9%, COc1ccccc1-c1nnc(SCC(=O)Nc2cc(C)on2)o1 1%, CCOC(=O)CSc1nnc(CNc2nc(-c3ccccc3)cs2)n1C -8.89%, O=C(CCCCn1c(=O)[nH]c2ccccc2c1=O)NCc1ccc2c(c1)OCO2 -18.5%, C[C@@H]1O[C@@H](OC[C@H]2O[C@@H](Oc3c(-c4cccc(O)c4O)oc4cc(O)cc(O)c4c3=O)[C@H](O)[C@@H](O)[C@@H]2O)[C@H](O)[C@H](O)[C@H]1O -17.4%, CCn1ncc(Br)c1C(=O)Nc1cc(C)ccc1F 7.14%, C[C@@H](N)[C@@H](C)Cc1ccccc1 4.93% [at 11.4 µM], CCOC(=O)Cc1csc(NC(=O)Nc2ccccc2)n1 5.37%, CNc1cc(-c2c(C)noc2C)ncn1 18.4%, OC(CCl)CCl -2.49%, CC(=O)OCC(=O)C1CCC2C3CCC4=CC(=O)CC[C@@]4(C)C3CC[C@]12C (some centres undefined) 2.78%, c1ccc(-n2nnnc2N2CCOCC2)cc1 5.21%, CCC(=O)c1ccc(OCC(O)CN2CC(C)OC(C)C2)cc1 (centres undefined) 0.889%, Cc1ccccc1CSc1nnc(-c2ccccn2)n1N 4.98%, CCOC(=O)c1cc2n(c1N)-c1ccccc1C2=O -13.6%, CCCC(C(=O)NCc1ccco1)N(C(=O)CNS(=O)(=O)c1ccccc1)C1CCCC1 (centres undefined) 4.33%, Cc1cc(NC(=O)CSCc2nc(-c3cccc(Cl)c3)oc2C)no1 -6.97%, Fc1ccc2nc(N3CCCCC3)sc2c1 7.82%, Oc1cc(O)c2c(c1)OC(c1ccc(O)c(O)c1)C(O)C2 (centres undefined) -12.6%, Cc1ccc(-c2nc(CS(=O)CC(=O)NC3CCCC3)c(C)o2)cc1 (centres undefined) -6%, CC(C)(C)[Si](OCC[C@@H]1C[C@@]1(C)[C@@H](NP(=O)(c1ccccc1)c1ccccc1)c1ccccc1)(c1ccccc1)c1ccccc1 -19.1%, CC1CCN(c2nc3c(c(=O)[nH]c(=O)n3C)n2CCCc2ccccc2)CC1 8.8%, CCOc1ccc(-c2nnc3ccc(SC)nn23)cc1 -6.07%, COC(=O)C(C(=O)OC)[C@@H]1CCCC(=O)C1 8.89% [at 11.4 µM], COc1ccccc1-c1nnc(SCC(=O)Nc2ccccc2)o1 -19.6%, Clc1ccc(C2[C@H]3CN(CC4CCCCC4)[C@H](c4ccccc4)C34CC2(c2cccnc2)C4)cn1 (some centres undefined) 2.17%, CCN1CCCC1CNC(=O)Cn1cnc2ccc(S(=O)(=O)N3CCC(C)CC3)cc2c1=O (centres undefined) 0.495%, CCCn1c(C(O)c2cc(OC)ccc2OC)nc2ccccc21 (centres undefined) -0.382%, Cc1noc(C)c1S(=O)(=O)N(CC(=O)NCc1ccc(Cl)cc1)c1ccc2c(c1)OCO2 4.33%, FC(F)(F)c1cc(-c2ccco2)nc(N2CCOCC2)n1 -6.73%, Cc1cccc2cc(CN(Cc3ccc4c(c3)OCO4)Cc3nnnn3C3CCCC3)c(=O)[nH]c12 -9.43%, CCOc1nc(OCC)nc(-n2cc(-c3ccccc3)nn2)n1 -3.82%, CCn1cc(C(=O)NCc2ccc3c(c2)OCO3)c2cc(OC)c(OC)cc2c1=O -19.8%, Cc1nc2ccc(S(=O)(=O)NC(C(=O)N3CCCCCC3)C(C)C)cc2s1 (centres undefined) 4.54%, Cc1cc(C)cc(OCc2nnc(SCC(=O)Nc3ccccc3)o2)c1 8.07%, COc1cc(OC)c(C(=O)NC2CCCCCC2)cc1OC -14%, COc1cccc(N(C(=O)c2ccn[nH]2)C2(C(=O)Nc3c(C)cccc3C)CCCCC2)c1 -0.273%, CC(=O)N1CCN(CCN=CC2=C(O)CC(C)(C)CC2=O)CC1 0.82%, COc1ccc(-c2cc(C(F)(F)F)n3nc(C(=O)N4CCOCC4)c(Cl)c3n2)cc1 -20.7%, O=C(CSc1nnc(-c2ccccn2)n1-c1ccccc1)Nc1ccc2c(c1)OCO2 1.79%, c1ccc(CCc2nc(-c3ccncc3)no2)cc1 12%, COCCCNC(=O)c1ccc2c(c1)ncn2-c1ccccc1OC -20.2%, NCC(=O)[C@@H](O)[C@H](O)[C@H](O)CO 0.448% [at 11.4 µM], c1ccc(-n2ncc3c2ncn2c(CSc4nc5ccccc5s4)nnc32)cc1 5.97%, CSCCC(Nc1nc2ccccc2s1)C(=O)O (centres undefined) -0.585%, CCOC(=O)CSc1nccc(N(C)C)c1C#N -0.126%, O=C(NCc1cn2ccsc2n1)Nc1ccc(Cl)cc1 10.3%, Oc1ccc2c(c1)OCC1c3cc4c(cc3OC21)OCO4 (centres undefined) -0.88%, Cc1nc2cnc(Nc3ccccc3)nc2n(C[C@H]2CCCO2)c1=O -0.713%, O=C(O)C1C2C=CC(C2)C1C(=O)N1CCN(CCO)CC1 (centres undefined) 12.8%, CC/C(=N\O)C(C)(C)/[N+]([O-])=C/c1ccc(Br)cc1 15.6%, Cn1c(=O)n2n(c1=O)[C@H]1[C@H](O)[C@H]3O[C@H]3C(=O)[C@H]1CC2 -7.54% [at 11.4 µM], c1ccc(-c2noc(-c3cccs3)n2)nc1 -5.02%, O=C(c1ccccc1-c1ccccc1)N1CCOCC1 8.37%, O=S(=O)(CCc1nc2ccccc2o1)c1ccc(Cl)cc1 0.596%, COc1ccc(Br)cc1S(=O)(=O)N1CCN=C1C 4.44%, COc1ccccc1NC(=O)CSc1nc2sc(C)c(C)c2c(=O)n1Cc1ccco1 -11.5%, Cn1c(=O)cc(SCC(=O)N2CCCC2)c2cc(Cl)ccc21 -14.4%, Nc1ncc(-c2cc3ccccc3oc2=O)s1 -2.43%, CC(C)(O)CCC(O)[C@@](C)(O)C1CC[C@]2(O)C3=CC(=O)C4CC(O)C(O)C[C@]4(C)C3CC[C@]12C (some centres undefined) 3.96%, O=C(O)c1ccc(Cl)c(S(=O)(=O)Nc2ccccc2Cl)c1 -7.94%, COc1cccc(OC)c1C(=O)Nc1nnc(C(C)C)s1 -1.6%, COC(=O)[C@@]1(Cc2ccccc2)[C@H]2c3cc(C(=O)N(C)C)n(CCSCCO)c3C[C@H]2CN1C(=O)c1ccccc1 5.51%, Cc1cc(=O)[nH]c(SCc2cc(Cl)ccc2OC(F)F)n1 -11.7%, O=c1oc2cc(O)ccc2cc1-c1ccc(F)cc1 -22.5%

Potency, active:
CN(C)CCCn1c(N)c(C#N)c2nc(C#N)c(C#N)nc21 25.1 µM, O=c1cc(-c2ccccc2)[nH]c2nc(Cl)ccc12 7.94 µM, C[C@]12C=CC(=O)C=C1CC[C@@H]1[C@@H]2C(=O)C[C@@]2(C)[C@H]1CC[C@]2(O)C(=O)CO 15.8 µM, Cc1cccn2c(=O)c3cc(C#N)c(=NC(=O)c4cccnc4)n(CC4CCCO4)c3nc12 (centres undefined) 7.94 µM, Cn1c(=O)n(C)c2cc(CNc3ccc(N4CCOCC4)c(C(=O)O)c3)ccc21 25.1 µM, Cc1cccc2cc(CN(Cc3nnnn3Cc3ccccc3)C3CCCC3)c(=O)[nH]c12 31.6 µM, CN(CCc1ccccn1)S(=O)(=O)c1ccc2c3c(cccc13)C(=O)N2 31.6 µM, CCC1=C/C(=C\c2ccc3c(c2)OCO3)C(=O)S1 25.1 µM, Cc1cccc(-c2cc(=O)c3cc(C)ccc3o2)c1 31.6 µM, O=C(CC1Nc2ccccc2NC1=O)Nc1ccccc1 (centres undefined) 25.1 µM, COc1ccc(S(=O)(=O)N2CCN(C(=O)c3cccs3)CC2)cc1OC 3.98 µM, CCOC(=O)N1CCN(C(=O)c2cc3c(ccc4ccccc43)oc2=O)CC1 31.6 µM, Cc1ccc(Cn2c(NC(=O)c3ccco3)nc3ccccc32)cc1 15.8 µM, CCOc1ccc2[nH]c(=O)c(C(c3nnnn3CCOC)N3CCOCC3)cc2c1 (centres undefined) 10 µM, CCCCCC(=O)Nc1ccc2oc(-c3ccncc3)nc2c1 31.6 µM, Cc1ccc(Cn2c(C)nc3c(c2=O)c2nc4ccccc4nc2n3Cc2ccco2)cc1 25.1 µM, CCC(=O)Oc1cccc(C(=O)Nc2ccc(-c3nnc(-c4ccco4)o3)cc2)c1 20 µM, CCOC(=O)c1[nH]c2ccc(OC)cc2c1NC(=O)N1CCOCC1 25.1 µM, Cc1nc2ccccc2c2oc(C(=O)NCC3CCCO3)cc12 (centres undefined) 31.6 µM, Cc1cccn2c(=O)c3cc(C(=O)N4COCC4(C)C)n(C)c3nc12 7.94 µM, COC(=O)c1c(NC(=O)c2cccs2)sc2c1CCCC2 31.6 µM
